Assay outcomes deposited in PubChem BioAssay by National Center for Advancing Translational Sciences (NCATS).
IL-2 act = activates IL-2 in a cell-based reporter assay; IL-2 activation reporter assay, cell-based qHTS; stimulated with anti-CD3/CD4/CD28 beads; in transgenic mouse T cells; activation, % (series mostly up to about 46 µM); 360,000 compounds, 0.065% hits; AID 652025; in the data active = activation above about 50%; inconclusive = mostly about 30% to 49%; note: 0% is about no effect
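EGFP and DsRed fluorescence is measured by plate cytometry in unstimulated transgenic mouse T cells exposed to compound for 60 minutes, then stimulated 18 hours at 37 degrees C with anti-CD3/anti-CD4 beads plus anti-CD28.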
gsp agonist = gsp mutant agonism; gsp mutant cells, cAMP HTRF, 30 min; 340,000 compounds, 0.13% hits; Potency, µM (series often up to 76.9 µM), without a hit: at the top dose activation (cAMP increase), hits mostly activators; active = well fitted activation curve with a large enough effect; inconclusive = small, poorly fitted or top-dose-only effect, or another doubt; inactive = no such curve, though single readings can be large or run the other way; cell line not stated here;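 note: phosphodiesterase inhibitor Ro 20-1724 added with compounds to block cAMP breakdown; potency is the fitted concentration of half-maximal effect; nearly all actives have a fitted effect of over 60% in size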
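Cells stably selected in G418 were plated at 2000/well, grown 16-24 hr, then given compounds in DMSO with the PDE inhibitor […] (300 uM solution added) for 30 min at 37C; cAMP was read by HTRF.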
gsp antagonist = antagonists of gsp mutant (McCune-Albright syndrome). AID 624288. gsp-mutant cells, cAMP HTRF, 30 min. 340,000 compounds, 0.4% hits. Potency, µM (highest dose often 76.9 µM), for inactives: top-dose activity change, negative = inhibition, actives largely listed as inhibitors; calls by dose curve; cell line not stated here;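 note: intracellular cAMP measured with PDE inhibitor Ro 20-1724 present during compound exposure; potency is the fitted concentration of half-maximal effect; % is set by controls: 0 for no effect and ±100 for the full control effect; nearly all actives have a fitted effect of over 65% in size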
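HTRF cAMP measurement after 30 min RT detection following 30 min, 37C compound treatment alongside […] (added as 300 uM solution) in G418-selected cells seeded at 2000/well and grown 16–24 h.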
IDH1 R132H inh = inhibitors of human mutant IDH1 R132H | O75874 | IDH1-R132H enzyme, NADPH consumption, diaphorase/resazurin fluorescence | Potency, µM (doses to about 76.6 µM), for inactives: at the top dose activity change, negative = inhibition, usual class: inhibitors | 390,000 compounds, 0.093% hits | AID 602179; note: potency is the fitted concentration of half-maximal effect; % is set by controls: 0 for no effect and ±100 for the full control effect; nearly all actives have a fitted effect of over 65% in size
Target sequence (O75874 whole entry R132H, stated change not applied): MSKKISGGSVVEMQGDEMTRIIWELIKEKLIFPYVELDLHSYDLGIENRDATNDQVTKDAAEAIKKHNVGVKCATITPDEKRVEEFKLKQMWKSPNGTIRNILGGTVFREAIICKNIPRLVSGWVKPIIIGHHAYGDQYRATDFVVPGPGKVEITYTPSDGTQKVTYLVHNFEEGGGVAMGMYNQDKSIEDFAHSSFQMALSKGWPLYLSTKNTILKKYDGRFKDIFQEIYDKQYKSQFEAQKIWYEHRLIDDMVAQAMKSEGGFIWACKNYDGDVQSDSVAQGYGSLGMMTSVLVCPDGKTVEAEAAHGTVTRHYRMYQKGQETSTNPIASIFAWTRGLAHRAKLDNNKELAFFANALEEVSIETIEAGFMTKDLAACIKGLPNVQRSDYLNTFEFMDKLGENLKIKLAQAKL
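IDH1-R132H (0.5 ug/mL dispensed) in pH 7.5 Tris buffer was preincubated 30 min with compound, then given a substrate mix of 0.016 mM NADPH and 2 mM alpha-KG for 80 min at room temperature; remaining NADPH was read by diaphorase/resazurin fluorescence.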
BRCA1 expr act = increases BRCA1 expression; MCF7-BRCA1-FFLuc reporter, luminescence, 48 h; response scale: scaled: vehicle 0%, 10 µM genistein 100%; 380,000 compounds, 1.1% hits; Potency, µM (series often up to 46.1 µM), inactives show at the highest dose activation, usual class: activators; AID 624202; note: potency is the fitted concentration of half-maximal effect; nearly all actives have a fitted effect of over 80% in size
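48 h compound treatment of MCF7-BRCA1-FFLuc cells (phenol-red free MEM, 37 °C), then 15 min with luciferase substrate and luminescence imaging.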
* marks the source's active call; other numbers are inactive results; [ ] = dose if it differs, or a comment. Most compounds without a hit are left out; they make up all but 1.5% or so of the library. Unless noted, calls come from the whole dose curve; as a rule, active = well fitted curve in the direction sought with a large enough effect; inconclusive = small, poorly fitted or top-dose-only effect, or another doubt; inactive = no such curve, though single readings can be large; an effect the other way counts as inactive or inconclusive.

Screening CCOC(=O)c1c(C)[nH]c(C(=O)COC(=O)CCC(=O)c2ccc3c(c2)OCCO3)c1C returned IL-2 act 17.2, gsp agonist 4.8%, gsp antagonist 28.2µM*, IDH1 R132H inh 2.3% and BRCA1 expr act 0.4%.
C/C(=C\C(=O)c1ccccc1)Nc1ccc(O)cc1 was read as IL-2 act -0.6, gsp agonist -49.7%, gsp antagonist -9.2%, IDH1 R132H inh 6.4% and BRCA1 expr act 5.01µM*.
Screening COc1ccc(C(=O)Nc2ccc(OCc3ccccc3)cc2)cc1[N+](=O)[O-] returned IL-2 act -0.7, gsp agonist -17.6%, gsp antagonist -10.6%, IDH1 R132H inh 2.9% and BRCA1 expr act 0.1%[1.84 µM].
O=c1c2cc(-c3ccccc3)sc2ncn1/N=C/c1ccco1 was read as IL-2 act -0.1, gsp agonist 7.6%, gsp antagonist -9.7%, IDH1 R132H inh 1.0% and BRCA1 expr act 11.2µM*.
For O=C(NCC1CC1)Nc1cccc(Cl)c1 the results were IL-2 act -2.1, gsp agonist -28.5%, gsp antagonist 12.3%, IDH1 R132H inh 0.0% and BRCA1 expr act 92.3%.
O=C(Nc1ccccc1C(=O)O)c1ccc(NC(=O)C2CCCCC2)cc1 was read as IL-2 act -0.2, gsp agonist 6.7%[15.4 µM], gsp antagonist 31.6µM*, IDH1 R132H inh 11.4% and BRCA1 expr act 71.6%.
For Cc1cc(C)n(-c2ccc(C(=O)Nc3ccc(C)c(S(=O)(=O)N4CCOCC4)c3)cc2)n1 the results were IL-2 act 5.1, gsp agonist -0.6%[15.4 µM], gsp antagonist 35.5µM*, IDH1 R132H inh 5.4% and BRCA1 expr act -62.3%.
For COc1ccc(C)c2sc(=NC(=O)c3ccc(C(C)=O)cc3)n(C)c12 the results were IL-2 act -3.0, gsp agonist inconclusive, gsp antagonist -1.5%, IDH1 R132H inh -0.2% and BRCA1 expr act 0.794µM*.
Screening CCc1ccc(NC(=O)CSc2nccn2-c2cccc(C)c2C)cc1 returned IDH1 R132H inh -0.4% and BRCA1 expr act 15.6%.
Screening O=C1OC(c2ccccc2)=CC1=Cc1ccccc1O returned IL-2 act -3.0, gsp agonist 13.7%, IDH1 R132H inh -5.0% and BRCA1 expr act 1.7%.
Screening CCOc1ccccc1C(=O)NCC(=O)NCC(C)(C)N1CCOCC1 returned IL-2 act 1.1, gsp agonist 3.9%, gsp antagonist -9.7%, IDH1 R132H inh -0.8% and BRCA1 expr act 7.9%.
Screening CCCCCOc1ccc(NS(C)(=O)=O)cc1 returned IL-2 act -1.8, gsp agonist 8.8%, gsp antagonist -11.0%, IDH1 R132H inh 3.2% and BRCA1 expr act 11.2µM*.
For O=C(COC(=O)C1(c2ccccc2F)CCCC1)NCc1ccc2c(c1)OCO2 the results were IL-2 act 64.7*, gsp agonist -9.6%, gsp antagonist -20.0%, IDH1 R132H inh 3.9% and BRCA1 expr act -40.4%.
For O=C(NCC1CCCC(CNC(=O)Nc2ccc(Cl)cn2)C1)Nc1ccc(Cl)cn1 (configuration not stated) the results were IL-2 act -0.4, gsp agonist -15.2%, gsp antagonist -19.4%, IDH1 R132H inh -6.6% and BRCA1 expr act -67.7%.
`N/C(=N\OC(=O)c1cccc(Br)c1)c1ccc([N+](=O)[O-])cc1` gave IL-2 act 1.9, gsp agonist 21.9%, gsp antagonist 3.8%, IDH1 R132H inh 2.2% and BRCA1 expr act -9.8%.
`CC(C)c1nnc(NC(=O)COc2ccccc2[N+](=O)[O-])s1` gave IL-2 act 0.9, gsp agonist -16.3%, gsp antagonist -1.2%, IDH1 R132H inh 5.3% and BRCA1 expr act 10µM*.
CCSc1nnc(NC(=O)c2nc(S(=O)(=O)Cc3ccc(F)cc3)ncc2Cl)s1 was read as IL-2 act -7.3, gsp agonist -14.9%[15.4 µM], gsp antagonist 39.8µM*, IDH1 R132H inh 9.4% and BRCA1 expr act -88.9%.
`CCN1C(=O)/C(=C/C=C2\C=CN(CC)c3ccccc32)SC1=S` gave IL-2 act -0.1, gsp agonist -71.3%, gsp antagonist inconclusive, IDH1 R132H inh 4.1% and BRCA1 expr act 6.31µM*.
`CCOc1cc2[nH]c(=S)n(CCOC)c(=O)c2cc1OCC` gave IL-2 act -0.9, gsp agonist 4.47µM*, gsp antagonist 8.6%, IDH1 R132H inh 2.0% and BRCA1 expr act -43.1%.
